Measurements from PubChem BioAssay AID2107 (National Center for Advancing Translational Sciences (NCATS), 2009).
The whole screen tested about 240,000 compounds, of which about 20 (0.008%) were called active. Roughly 1% stayed inconclusive and do not appear here. Calls come from the whole dose curve; as a rule, active = well fitted inhibition curve with a large enough effect; inconclusive = small, poorly fitted or top-dose-only effect, or effect the other way; inactive = flat fitted curve, though single readings scatter. Not all results are given here. Peptide text beside a SMILES is read from it.

What follows are compounds tested against Alpha-galactosidase A (Homo sapiens) (UniProt P06280) (assay: qHTS Assay for Inhibitors and Activators of Human alpha-Galactosidase From Spleen Homogenate). Conditions: 4MU-alpha-Gal fluorescence, 40 min; series mostly up to 80 µM; activity change, negative = inhibition: at the top concentration.
Alpha-galactosidase A (Homo sapiens), sequence (P06280 32-429 limits assumed): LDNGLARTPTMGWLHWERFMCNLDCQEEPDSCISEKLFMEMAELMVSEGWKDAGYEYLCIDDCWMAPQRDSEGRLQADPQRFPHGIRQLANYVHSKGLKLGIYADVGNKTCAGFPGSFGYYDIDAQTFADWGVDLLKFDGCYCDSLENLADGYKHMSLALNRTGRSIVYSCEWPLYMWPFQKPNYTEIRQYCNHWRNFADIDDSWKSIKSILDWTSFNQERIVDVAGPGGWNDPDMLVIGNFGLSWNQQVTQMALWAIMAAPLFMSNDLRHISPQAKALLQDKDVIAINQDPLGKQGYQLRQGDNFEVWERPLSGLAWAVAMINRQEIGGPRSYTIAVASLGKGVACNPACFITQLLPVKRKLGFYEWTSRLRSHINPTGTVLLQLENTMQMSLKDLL
Text: NIH Chemical Genomics Center [NCGC] NIH Molecular Libraries Probe Production Centers Network [MLPCN] MLPCN Grant: R03 MH084842-01 Assay Submitter (PI): Wei Zheng NCGC Assay Overview: Alpha-galactosidase is a homodimeric glycoprotein that hydrolyzes the terminal alpha-galactosyl moieties from glycolipids and glycoproteins. Deficiency of this enzyme results in Fabry Disease with progressive accumulation of globotriaosylceramide and other glycosphingolipids in vascular endothelial cells that causes renal failure, myocardial infarction and stroke, and premature death in patients. It has been reported that the improper folding and trafficking of alpha-galactosidase resulting from genetic mutations may account for a significant number of Fabry patients. […] We optimized this alpha-galactosidase assay in 1536-well plate format for identification of novel small molecule inhibitors or activators with structures other than the sugar analogs in order to develop new pharmacological chaperones. In particular, this assay is directed towards discovering compounds active in more natural setting, tissue homogenate, that may have been missed by screens of the purified enzyme under more stringent conditions.
NCGC Assay Protocol Summary: This is a fluorogenic enzyme assay with 4-methylumbelliferyl-alpha-D-galactopyranoside as the substrate and human spleen homogenate containing alpha-galactosidase as the enzyme preparation. Upon hydrolysis of this fluorogenic substrate, the resulting product, 4-methylumbelliferone (which excites at 365 nm and emits at 440 nm) can be detected by a fluorescence plate reader. Data were normalized to the controls for basal activity (without enzyme) and 100% activity (with enzyme). The AC50 values were determined from concentration-response data modeled with the standard Hill equation. Assay buffer: 50 mM citric acid (titrated with potassium phosphate to pH 5.0), 0.01% Tween-20 (pH 5.0 is an optimal condition for this enzyme assay) 1536-well assay protocol for the alpha-galactosidase from human spleen homogenate: (1) Add 2 ul/well spleen homogenate (1 ug) (2) Add 23 nL compounds in DMSO solution. The final titration was 0.5 nM to 58 uM. (3) Add 2 ul of substrate (1 mM final) (4) Incubate at 37C for 40 min (5) Add 2 ul stop solution (1M NaOH and 1M Glycine mixture, pH 10) (6) Detect the assay plate in a ViewLux plate reader (PerkinElmer) with Ex=365 nm and Em=440nm. Keywords: Alpha-galactosidase, Fabry Disease, pharmacological chaperone, chaperone therapy, high throughput screening, alpha- galactosidase inhibitor, MLSMR, MLSCN, NIH Roadmap, qHTS and NCGC
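Note: 0% = enzyme with vehicle and -100% = no enzyme basal signal.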

Activity change, negative = inhibition, inactive:
CCn1c2ccccc2c2cc(NC(=O)Nc3ccc([N+](=O)[O-])cc3C)ccc21 0.688%
COc1ccc(NC(=O)CSc2nnc(-c3ccccc3F)n2C2CC2)cc1S(N)(=O)=O -3.7%
Cc1cc(C(=O)COc2ccccc2[N+](=O)[O-])c(C)n1-c1cccc(S(=O)(=O)N2CCOCC2)c1 -10.8%
Oc1ccc(-c2c(-c3ccccc3)nn3c(C(F)(F)F)cc(C(F)(F)F)nc23)cc1 1.09%
CCCn1c(C)nc2c(NCCCCN(CC)CC)nc(C)nc21 -5.51%
COc1ccc(C2=Nn3c(nnc3-c3ccccc3O)SC2)cc1 8.2%
O=C(Cc1coc2ccc3ccccc3c12)NCc1cccs1 -1.17%
O=C(CSC(=S)N1CCCCC1)c1c(F)cccc1F -0.717%
O=c1c([N+](=O)[O-])cccn1Cc1ccc(F)cc1Cl -3.55%
CCc1nnc(NC(=O)C2CC(=O)N(c3ccc4c(c3)OCCO4)C2)s1 (stereo not given) -3.08%
CCOC(=O)N1CCN(C(=O)c2ccccc2N(Cc2ccccc2)S(=O)(=O)c2ccc(OC)cc2)CC1 -14.8%
O=S(O)S(=O)(=O)O -0.576%
COc1c(O)c2c(=O)cc(OC)c3c4c(OC)cc(=O)c5c(O)c(OC)c6c(c(c1C[C@@](C)(O)[C@H]6C(C)=O)c23)c54 6.25%
NC(=O)C1(C(N)=O)OC1c1ccc(Cl)cc1Cl (stereo not given) 0.677%
C/C(=N/N1CCN(Cc2cccc3ccccc23)CC1)c1cccnc1 -9.31%
COc1ccc(N(C(=O)c2ccc(C)cc2)S(=O)(=O)c2cccs2)cc1 -18.5%
C[C@H]1CC[C@H](C(=O)O)N[C@@H]1c1ccc(C#Cc2ccccc2)cc1 7.47% [at 17.5 µM]
COc1ccc(-c2cn3ccc(C)cc3n2)cc1 -13.9%
CCN(CC)CCOCCOc1ccc(Cl)c2ccccc12 -6.85%
Cc1noc(C)c1-c1ccc2ncnc(NC(C)c3ccco3)c2c1 (stereo not given) -0.605%
Nc1ncnc2c1ncn2C1CC(O)C(CO)O1 (stereo not given)
O=C(Nc1ccc2c(c1)OCO2)c1sc2cc(Cl)ccc2c1Cl 0.413%
C/C(=N\NC(=O)c1ccc(C)cc1)C1C(=O)c2ccccc2C1=O -4.85%
COc1ccccc1N1CCN(C(=O)c2ccc(Cl)c(S(=O)(=O)N3CCCC3)c2)CC1 -1.09%
CCOC(OCC)OCC -7.34%
Cc1ccc(C)c2[nH]c(=O)c(CN(Cc3cccnc3)C(=S)NCc3ccco3)cc12 13.4%
Cc1ccc(CNC(=O)C2(C(F)(F)F)C/C(=C\CCO)CCCO2)o1 (stereo not given) 0.634%
COc1cccc(NC(=O)CC2C(=O)NCCN2C(=S)Nc2ccc(F)cc2)c1 (stereo not given) -0.318%
Cc1ccc(SCC(CC(C)C)N2CCN(CCc3ccccc3)CCC2=O)cc1 (stereo not given) -7.8%
COC(=O)c1sc(=S)n(-c2ccc(Cl)cc2)c1C 13.2%
COC(=O)c1ccc([C@@H](O)[C@H](C)C(=O)CC(=O)OC(C)(C)C)cc1 2.63%
C[C@@H](O)[C@@H]1NC(=O)[C@H](CCCCN)NC(=O)[C@H](Cc2c[nH]c3ccccc23)NC(=O)[C@H](Cc2ccccc2)NC(=O)[C@H](Cc2ccccc2)NC(=O)[C@H](CC(N)=O)NC(=O)[C@H](CCCCN)NC(=O)[C@@H](NC(=O)[C@@H]2CCCN2)CSSC[C@@H](C(=O)N[C@@H](CCCCN)C(=O)O)NC(=O)[C@H](CO)NC(=O)[C@H](CO)NC(=O)[C@H](Cc2ccccc2)NC1=O (HELM PEPTIDE1{P.C.K.N.F.F.W.K.T.F.S.S.C.K}$PEPTIDE1,PEPTIDE1,2:R3-13:R3$$$V2.0) 0.42%
Cc1ccccc1N1CCN(Cc2nc(Cc3ccccc3F)no2)CC1 -25.5%
O=c1cc(-c2ccc(O)cc2)oc2c(-c3cc(-c4cc(=O)c5c(O)cc(O)cc5o4)ccc3O)c(O)ccc12 0.218%
O=C(CSc1nc(O)c(Cc2ccccc2)c(=O)[nH]1)Nc1nc2c(s1)CCCC2 6.1%
CCOC(=O)C1=C(CN2CCc3ccccc32)NC(=O)NC1c1ccc(Cl)cc1 (stereo not given) -11.2%
C=CCOC(=O)C(=C)C -2.52%
COc1ccc(-c2ccc(C3C4C=CCCC4(C)C(=O)N3Cc3ccccc3)c(F)c2)cc1OC (stereo not given) 1.48%
Cc1cccc(CNc2ccnc(-c3cccnc3)n2)c1 5.5%
OCCC(O)CO (stereo not given)
C/C=C/c1ccc(OCC(O)CN2CCCCCCC2)c(OC)c1 (stereo not given) -2.95%
Cc1ccc(N(C(=O)c2ccc(S(=O)(=O)N(C)C)cc2)C2C=CS(=O)(=O)C2)cc1 (stereo not given) 1.39%
CC[C@H](C)[C@H](NC(=O)[C@H](CCCNC(=N)N)NC(=O)[C@H](CCCNC(=N)N)NC(=O)[C@H](CC(C)C)NC(=O)[C@H](Cc1ccccc1)NC(=O)CNC(=O)CNC(=O)[C@@H](N)Cc1ccc(O)cc1)C(=O)N[C@@H](CCCNC(=N)N)C(=O)N1CCC[C@H]1C(=O)N[C@@H](CCCCN)C(=O)N[C@@H](CC(C)C)C(=O)N[C@@H](CCCCN)C(=O)N[C@@H](Cc1c[nH]c2ccccc12)C(=O)N[C@@H](CC(=O)O)C(=O)N[C@@H](CC(N)=O)C(=O)N[C@@H](CCC(N)=O)C(=O)O -4.4%
CC(C)=CCC[C@]1(C)[C@@H](CC=C(C)C)C[C@@]2(CC=C(C)C)C(=O)[C@]1(C(=O)C(C)C)C(=O)C(CC=C(C)C)=C2O -1.9%
COC(=O)C(CC(C)C)NS(=O)(=O)c1cc(Br)ccc1Br (stereo not given) 4.91%
